Assay results as given in PubChem BioAssay (Tox21).
Where “and” joins values, the source holds several entries; their conditions need not be identical. Identical values can stand only once. Results filed as inconclusive are left out. Where a call stands in place of a potency, no number is given. The source holds several records for some structures; these can differ, active in one and inactive in another. Calls of active or inactive are those of the source. Unless noted, calls come from the whole dose curve; as a rule, active = well fitted curve in the direction sought with a large enough effect in the repeat runs; inconclusive = weak or mixed curves; inactive = no such curve, though single readings can be large; an effect the other way counts as inactive or inconclusive.

Key:
[1] = biological target: Retinoic acid receptor RXR-alpha (Homo sapiens) (UniProt P19793); assay: qHTS assay to identify small molecule agonists of the RXR signaling pathway (AID 1159527; calls by dose curve; note: nearly all actives have a fitted effect of over 35% in size; note: potency is the fitted concentration of half-maximal effect)
Sequence of Retinoic acid receptor RXR-alpha (Homo sapiens) (P19793 whole entry, looked up): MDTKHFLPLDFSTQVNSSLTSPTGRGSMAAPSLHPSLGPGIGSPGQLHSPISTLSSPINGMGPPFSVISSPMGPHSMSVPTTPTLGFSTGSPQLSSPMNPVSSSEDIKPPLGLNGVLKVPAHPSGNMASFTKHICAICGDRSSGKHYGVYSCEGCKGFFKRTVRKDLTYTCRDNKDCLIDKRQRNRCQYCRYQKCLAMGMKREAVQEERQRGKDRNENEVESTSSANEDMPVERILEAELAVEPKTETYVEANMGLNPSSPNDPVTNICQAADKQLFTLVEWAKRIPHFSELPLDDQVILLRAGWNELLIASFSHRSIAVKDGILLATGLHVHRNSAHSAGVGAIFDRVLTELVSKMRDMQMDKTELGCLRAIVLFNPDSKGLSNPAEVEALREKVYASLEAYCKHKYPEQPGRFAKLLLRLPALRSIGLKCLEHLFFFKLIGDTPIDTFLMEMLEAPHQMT
In short: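 Agonist mode; 9-cis retinoic acid positive control. HEK 293T UAS-bla reporter cells, 2% charcoal-stripped FBS, 16 hr compound exposure at 37 C/5% CO2. LiveBLAzer B/G FRET substrate 2 hr RT; ex 405, em 460/530 nm.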

[2] = qHTS assay to identify small molecule agonists of the RXR signaling pathway - cell viability counter screen (AID 1159529); note: series mostly up to about 77 µM; nearly all actives have a fitted effect of over 50% in size
In short: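 Luminescence from CellTiter-Glo (30 min, RT) measured viability in the same wells as the beta-lactamase reporter readout. Cells: GeneBLAzer RXR-alpha HEK 293T, 2% charcoal-stripped FBS. Compound exposure 16 hr, 37 C.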

[3] = qHTS assay to identify small molecule antagonists of the retinoid acid receptor (RAR) signaling pathway - cell viability counter screen (AID 1159551); note: nearly all actives have a fitted effect of over 35% in size
In short: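 In this counter screen, the RARE-luciferase line C3RL4 was exposed for 6 h at 37 C and 5% CO2 to compounds with retinol at 1 uM final. Cellular ATP, read by luminescence, served as the viability measure.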

[4] = qHTS assay to identify small molecule antagonists of the retinoic acid receptor (RAR) signaling pathway (AID 1159552; note: nearly all actives have a fitted effect of over 50% in size)
In short: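 Luminescence from a RARE luciferase reporter in C3RL4 cells served as read-out. Cells received compounds together with 1 uM final retinol and incubated 6 hr at 37 C before detection reagent was added for 30 min at room temperature.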

[5] = qHTS assay to identify small molecule agonists of the retinoic acid receptor (RAR) signaling pathway (AID 1159553); note: potency is the fitted concentration of half-maximal effect
In short: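 In this cell-based screen, 1,000 C3RL4 cells per well were cultured overnight, dosed with test chemicals in DMSO for 6 hr, and assessed for RARE luciferase luminescence.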

[6] = qHTS assay to identify small molecule antagonists of the estrogen related receptor (ERR) signaling pathway - cell viability counter screen (AID 1224818); note: series mostly up to about 46 µM
In short: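 Viability of ERR cells, CellTiter-Fluor fluorescence; 17.5 h compound exposure at 37 C, DMSO vehicle; 30 min reagent incubation at 37 C/5% CO2.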

[7] = qHTS assay to identify small molecule antagonists of the estrogen related receptor (ERR) signaling pathway (AID 1224819; note: nearly all actives have a fitted effect of over 50% in size; note: potency is the fitted concentration of half-maximal effect)
In short: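 Seed ERR cells 2,000/well; rest 6 h at 37 C/5% CO2; pin compounds in DMSO; incubate 18 h at 37 C; add One-Glo; wait 30 min at room temperature; measure luminescence.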

[8] = qHTS assay to identify small molecule agonists of the estrogen related receptor (ERR) signaling pathway (AID 1224820)
In short: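 Luminescence readout (One-Glo, 30 min RT) from NTP-supplied ERR cell line exposed to compounds for 18 h at 37 C. Cells seeded 2,000 per well and pre-incubated 6 h before pin-tool compound transfer.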

[9] = qHTS assay to identify small molecule antagonists of the estrogen related receptor signaling pathway with the pleiotropic PPARgamma coactivator (PGC) cell viability counter screen (AID 1224822; note: series mostly up to about 46 µM)
In short: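 17.5 h compound treatment of PGC/ERR cells at 37 C; readout CellTiter-Fluor fluorescence; run alongside the PGC/ERR antagonist screen to flag cytotoxic compounds.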

[10] = qHTS assay to identify small molecule agonists of the estrogen related receptor signaling pathway with the pleiotropic PPARgamma coactivator (PGC) (AID 1224823)
In short: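 Luminescence readout (One-Glo, 30 min RT) from PGC/ERR cell line treated 18 h at 37 C with pin-tool-delivered DMSO compound solutions; cells plated 6 h before dosing. Quantitative HTS format.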

[11] = biological target: Luciferin 4-monooxygenase (Photinus pyralis) (UniProt P08659); assay: qHTS assay to identify small molecule inhibitors of firefly luciferase (AID 1224835); note: nearly all actives have a fitted effect of over 25% in size; note: potency is the fitted concentration of half-maximal effect
Sequence of Luciferin 4-monooxygenase (Photinus pyralis) (P08659 whole entry, looked up): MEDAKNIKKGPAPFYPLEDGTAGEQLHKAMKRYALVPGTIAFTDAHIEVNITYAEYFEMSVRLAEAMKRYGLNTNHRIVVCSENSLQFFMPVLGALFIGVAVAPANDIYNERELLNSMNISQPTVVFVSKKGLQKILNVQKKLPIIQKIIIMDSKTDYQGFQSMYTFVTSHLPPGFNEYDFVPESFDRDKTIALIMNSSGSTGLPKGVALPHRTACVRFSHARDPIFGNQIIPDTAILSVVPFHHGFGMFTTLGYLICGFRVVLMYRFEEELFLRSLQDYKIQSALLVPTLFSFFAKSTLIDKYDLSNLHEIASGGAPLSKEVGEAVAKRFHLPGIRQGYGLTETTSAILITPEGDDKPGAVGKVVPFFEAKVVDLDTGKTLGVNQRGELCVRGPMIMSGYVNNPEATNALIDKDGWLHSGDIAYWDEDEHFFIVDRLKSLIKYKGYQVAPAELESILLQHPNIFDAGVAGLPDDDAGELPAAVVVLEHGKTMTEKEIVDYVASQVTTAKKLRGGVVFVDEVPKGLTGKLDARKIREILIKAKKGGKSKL
In short: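 Inhibition of purified Photinus luciferase is measured by luminescence. Substrate levels (D-luciferin, ATP) sit at their KM values. Each compound is tested in a concentration series.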

[12] = qHTS assay to identify small molecule agonists of the constitutive androstane receptor (CAR) signaling pathway - cell viability counter screen (AID 1224836); note: nearly all actives have a fitted effect of over 45% in size; note: potency is the fitted concentration of half-maximal effect
In short: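 Viability read-out: CellTiter-Fluor fluorescence after 23 h compound exposure at 37 C/5% CO2 in double-stable HepG2-CYP2B6-hCAR cells, with PK11195 present at 0.75 uM final; compounds tested in 15-point titration.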

[13] = qHTS assay to identify small molecule antagonists of the constitutive androstane receptor (CAR) signaling pathway - cell viability counter screen (AID 1224837); note: nearly all actives have a fitted effect of over 45% in size; note: potency is the fitted concentration of half-maximal effect
In short: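 CITCO at 50 nM final was added alongside compounds (15 concentrations) to double-stable hCAR/CYP2B6-2.2kb HepG2 cells. Following 23 hr at 37 C, cell viability was quantified by CellTiter-Fluor fluorescence intensity.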

[14] = biological target: Nuclear receptor subfamily 1 group I member 3 (Homo sapiens) (UniProt Q14994); assay: qHTS assay to identify small molecule antagonists of the constitutive androstane receptor (CAR) signaling pathway (AID 1224838); note: nearly all actives have a fitted effect of over 40% in size; note: potency is the fitted concentration of half-maximal effect
Sequence of Nuclear receptor subfamily 1 group I member 3 (Homo sapiens) (Q14994 whole entry, looked up): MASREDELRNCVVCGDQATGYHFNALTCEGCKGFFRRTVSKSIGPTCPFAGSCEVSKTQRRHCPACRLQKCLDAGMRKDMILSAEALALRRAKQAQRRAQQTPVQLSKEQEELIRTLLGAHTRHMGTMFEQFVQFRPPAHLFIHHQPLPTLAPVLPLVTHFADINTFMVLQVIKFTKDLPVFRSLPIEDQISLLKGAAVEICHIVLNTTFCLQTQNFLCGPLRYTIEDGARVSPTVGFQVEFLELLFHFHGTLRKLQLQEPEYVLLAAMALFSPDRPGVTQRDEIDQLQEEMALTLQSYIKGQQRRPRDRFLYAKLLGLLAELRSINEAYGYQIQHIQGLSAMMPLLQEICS
In short: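 Inhibition of CITCO-driven (50 nM final) CYP2B6 reporter expression is measured in HepG2 cells stably carrying hCAR. Fifteen compound concentrations are applied for 24 h at 37 C, followed by luciferase luminescence.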

[15] = biological target: Nuclear receptor subfamily 1 group I member 3 (Homo sapiens) (UniProt Q14994); assay: qHTS assay to identify small molecule agonists of the constitutive androstane receptor (CAR) signaling pathway (AID 1224839); note: nearly all actives have a fitted effect of over 15% in size; note: potency is the fitted concentration of half-maximal effect
In short: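 Luminescence read-out (ONE-Glo, 30 min, room temperature) from double-stable HepG2-CYP2B6-hCAR cells exposed 24 h to 15-point compound series in presence of 0.75 uM PK11195 final.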

[16] = qHTS assay to identify small molecule antagonists of the estrogen related receptor signaling pathway with the pleiotropic PPARgamma coactivator (PGC) from Tox21 10K library - cell viability counter screen (AID 1224840; active = well fitted cell-killing curve with a large enough effect in the repeat runs, not every such curve was filed as active; note: nearly all actives have a fitted effect of over 40% in size; note: potency is the fitted concentration of half-maximal effect)
In short: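 Readout: fluorescence intensity from CellTiter-Fluor after 30 min at 37 C/5% CO2. Preceded by 17.5 h treatment of PGC/ERR cells with DMSO-dissolved compounds, added 6 h post-seeding.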

[17] = qHTS assay to identify small molecule antagonists of the estrogen related receptor signaling pathway with the pleiotropic PPARgamma coactivator (PGC) from Tox21 10K library (AID 1224841; call rule not given here; note: actives are mostly falling curves and most rising ones were filed inactive; nearly all actives have a fitted effect of over 50% in size; note: potency is the fitted concentration of half-maximal effect)
In short: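 One-Glo luminescence, measured after half an hour at room temperature, quantified reporter output of PGC/ERR cells. These had been plated at 2,000 per well, incubated 6 h, dosed with compounds in DMSO, then kept 18 h at 37 C.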

[18] = qHTS assay to identify small molecule agonists of the estrogen related receptor signaling pathway with the pleiotropic PPARgamma coactivator (PGC) from Tox21 10K library (AID 1224842); note: nearly all actives have a fitted effect of over 15% in size
In short: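 Luminescence from One-Glo (30 min, room temperature) measured after PGC/ERR cells had 18 h at 37 C with pinned compound (23 nL in DMSO). Cells had been seeded at 2,000 per well and pre-incubated 6 h.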

[19] = qHTS assay to identify small molecule antagonists of the estrogen related receptor (ERR) signaling pathway from Tox21 library - cell viability counter screen (AID 1224834); note: nearly all actives have a fitted effect of over 30% in size; note: potency is the fitted concentration of half-maximal effect
In short: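 Counter screen run in ERR cells (2,000 cells/well): cells pre-incubated 6 h, then treated with compounds for 17.5 h at 37 C. Fluorescence was read 30 min after CellTiter-Fluor addition.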

[20] = test system: estrogen-related receptor alpha (ERRalpha) with PGC-1alpha coactivator, human; assay: qHTS assay to identify small molecule antagonists of the estrogen related receptor signaling pathway with the pleiotropic PPARgamma coactivator (PGC) (AID 1224821; calls by dose curve)
In short: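 PGC/ERR reporter cells; 6 h pre-incubation 37 C/5% CO2; pin-tool compound in DMSO, 18 h 37 C; One-Glo added, 30 min RT; luminescence read. qHTS antagonist mode.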

Compound | Potency [1] | Potency [2] | Potency [3] | Potency [4] | Potency [5] | outcome [6] | Potency [7] | outcome [8] | Potency [9] | outcome [10] | Potency [11] | Potency [12] | Potency [13] | Potency [14] | Potency [15] | Potency [16] | Potency [17] | Potency [18] | Potency [19] | outcome [20]
CC(C)C(=O)Nc1ccc([N+](=O)[O-])c(C(F)(F)F)c1 | inactive | inactive | inactive | inactive | inactive | inactive | 22.8 µM (active) | inactive | inactive | inactive | inactive | inactive | inactive | inactive | inactive | inactive | 28.1 µM (active) and 30.6 µM (active) and 21.1 µM (active) | inactive |  | 
Cc1ncc([N+](=O)[O-])n1CCO | inactive | inactive | inactive | inactive | inactive |  |  |  |  |  | inactive | inactive | inactive | inactive | inactive | inactive | inactive | inactive | inactive | 
COc1ccc(C(Cl)=C(c2ccc(OC)cc2)c2ccc(OC)cc2)cc1 | inactive | inactive | inactive | inactive | inactive |  |  |  |  |  | inactive | inactive | inactive | inactive | inactive | inactive | 27.2 µM (active) and 30.6 µM (active) and 23.7 µM (active) | inactive |  | 
CCCCOC(=O)c1ccc(O)cc1 | inactive | inactive | inactive | inactive | 27.3 µM (active) |  |  |  |  |  | 80.7 µM (active) and 63.3 µM (active) and inactive | inactive | inactive | inactive | 55.1 µM (active) and 30.6 µM (active) and inactive | inactive |  |  | inactive | 
O=S1(=O)OC(c2ccc(O)cc2)(c2ccc(O)cc2)c2ccccc21 | inactive | inactive | inactive | inactive | inactive |  |  |  |  |  | 31.7 µM (active) and 17.8 µM (active) and 12.3 µM (active) | 30.6 µM (active) and 27.3 µM (active) and 33.5 µM (active) | 27.3 µM (active) and 13.3 µM (active) | inactive | inactive | 30.6 µM (active) and 27.3 µM (active) and 21.1 µM (active) | 54.5 µM (active) and 61.1 µM (active) and inactive | inactive | 27.3 µM (active) and 18.8 µM (active) | 
NC(CO)(CO)CO | inactive | inactive | inactive | inactive | inactive |  |  |  |  |  | inactive | inactive | inactive | inactive | inactive | inactive |  |  | inactive | 
Nc1c2c(nc3ccccc13)CCCC2 | inactive | inactive | inactive | inactive | inactive | inactive | inactive | inactive | inactive | inactive | inactive | inactive | inactive | 54.5 µM (active) and 43.3 µM (active) and inactive | inactive | inactive | inactive | inactive |  | inactive
CCCCCCCC(=O)OCC(COC(=O)CCCCCCC)OC(=O)CCCCCCC | inactive | inactive | inactive | inactive | inactive |  |  |  |  |  | inactive | inactive | inactive |  |  | inactive |  |  | inactive | 
CCCc1cc(=O)[nH]c(=S)[nH]1 | inactive | inactive | inactive | inactive | inactive |  |  |  |  |  | inactive | inactive | inactive | inactive | inactive | inactive |  |  |  | 
O=C(O)CC(O)C(=O)O (stereo not drawn) | inactive | inactive | inactive | inactive | inactive |  |  |  |  |  | inactive | inactive | inactive | inactive | inactive | inactive |  |  | inactive | 
CN(C)CCOC(C)(c1ccccc1)c1ccccn1 (stereo not drawn) | inactive | inactive | inactive | inactive | inactive | inactive | inactive | inactive | inactive | inactive | inactive | inactive | inactive | inactive | inactive | inactive | inactive | inactive | inactive | inactive
NC1CCCCC1 | inactive | inactive | inactive | inactive | inactive |  |  |  |  |  | inactive | inactive | inactive | inactive | inactive | inactive |  |  | inactive | 
Oc1ccccc1 | inactive and 11 µM (active) | inactive | inactive | inactive | inactive |  |  |  |  |  |  | inactive | inactive | inactive | inactive | inactive |  |  | inactive | 
C=CCc1ccc(O)c(OC)c1 | inactive | inactive | inactive | inactive | inactive |  |  |  |  |  | inactive | inactive | inactive | inactive | inactive | inactive |  |  |  | 
CC12CCC(CC1)C(C)(C)O2 | inactive | inactive | inactive | inactive | inactive |  |  |  |  |  | inactive | inactive | inactive |  |  | inactive |  |  |  | 
